Source: PubChem BioAssay (NCI)
Compounds without any hit were thinned out: in the full panel of roughly 83,000, 20% have a hit.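 Activity criterion: percent growth below 10, measured after cells in 96-well plates were exposed to a single compound concentration for 48 hours.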 Unmarked numbers belong to inactive results. The source made the active and inactive calls.

These compounds were tested on MDA-MB-468 breast (assay: NCI-60 one-dose screen, 48 h (100 = growth as untreated, 0 = no growth, -100 = all killed)). Conditions: 10 µM unless noted.
With `C#Cc1nc(C2=C(C)C(=O)/C(=N/OC(C)=O)C2)cs1` the growth was 69.9%.
`O=C(CCCCCCN1CC(=O)N2[C@@H](C3CC3)c3[nH]c4ccccc4c3C[C@H]2C1=O)NO` was tested, and the growth was 64.6%.
In the case of `C[C@@H](Oc1cc(-c2cnn(C3CC4(CCNCC4)C3)c2)cnc1N)c1c(F)ccc(Cl)c1Cl`, the growth is reported as -53.3% (active).
With `Nc1ncnc2c1C(c1ccc(Br)cc1)c1sc3c(F)cccc3c1O2` (stereo not given) the growth was 103%.
`Cc1ccc2c(=O)cc(C(=O)Nc3sc4c(c3C(=O)NCc3cccnc3)CCCC4)oc2c1C` gave a growth of 109%.
Work on `CCOC(=O)CC1CSC(N/N=C/c2ccc(O)cc2)=N1` (stereo not given) yielded a growth of 108%.
In the case of `COc1cc(C(=O)/C=C/c2c(-c3cccs3)nc3sccn23)cc(OC)c1OC`, the growth is reported as -49.5% (active).
For `O=c1c2ccccc2cc2n1CCN=C2c1ccccc1`, the growth was 98.4%.
`COc1ccccc1Cn1cc2c(c1)-c1oncc1CC2` was tested, and the growth was 6.66% (active).
`COc1cc(/C=N/Nc2ncc(-c3cc4cc5c(cc4o3)OCO5)s2)cc(OC)c1OC` gave a growth of 25.2%.
For `CC(C)(C)CC(C)(C)Nc1c(-c2ccc(-c3ccccc3)cc2)nc2cnccn12`, the growth was 109%.
`COc1cc(NCC(=O)Nc2cc(Nc3cccc(C(F)(F)F)c3)ncn2)c(Cl)c(OC)c1Cl` was tested, and the growth was 101%.
Compound `COC1=CC(c2ccc[nH]2)=N/C1=C\c1[nH]c(C)c(C(=O)CCCCC(=O)Oc2ccc3c(c2)CCC2C3CC[C@]3(C)[C@@H](O)CC[C@@H]23)c1C` (stereo not given in full) has a growth of 52.2%.
Compound `CC(=O)c1ccc(NS(=O)(=O)c2cccc(C(=O)Nc3ccc(Br)cc3)c2)cc1` has a growth of 15.3% [25 µM].
For `Nc1ccc(S(=O)(=O)Nc2ncccn2)cc1`, the growth was 109%.
For `O=C1Nc2cc(-c3ccc(NC(=O)C4CC4)cc3)ccc2/C1=C/c1ccc[nH]1`, the growth was 0.756% (active).
In the case of `Fc1cccc(-c2ccc3c(c2)C2(CCNCC2)CN3)c1`, the growth is reported as 116%.
In the case of `Cc1csc(NC(c2ccc(Br)cc2)c2c(C)nc3ccccn23)n1` (stereo not given), the growth is reported as 93.5%.
For `Cc1ccc(C)c(NC2=C(Cl)C(=O)c3nc(C)ccc3C2=O)c1`, the growth was -73.5% (active).
For `O=C(Nc1nc2ccc(C(F)(F)F)cc2s1)c1cc(Cl)ccc1O`, the growth was -1.49% (active).
Work on `COc1ccc(C(=O)C(C)C)c2ccccc12` yielded a growth of 102%.
`O=C(c1ccncc1)N1N=C(c2ccc(Cl)cc2)C[C@H]1c1cn(-c2ccccc2)nc1-c1ccccc1` showed a growth of 88.5%.
Work on `CCOC(=O)C(c1ccccc1)N1C(=O)c2ccccc2C1=O` (stereo not given) yielded a growth of 137%.
In the case of `COc1cc(C(=O)Nc2ccc(N(C)C)cc2)cc(OC)c1OC`, the growth is reported as 80%.
`COc1c2occc2c(OC)c2c(=O)c(-c3cc(-c4ccc(F)cc4)c(C#N)c(N)n3)c(C)oc12` showed a growth of 26.4%.
Work on `CN(C)N1C(=O)c2c(Cl)c(Cl)c(Cl)c(Cl)c2C1=O` yielded a growth of 96.1%.
In the case of `CC(=O)Nc1ccc(NC(C)=O)c2c1C(=O)c1ccccc1C2=O`, the growth is reported as 107%.
Compound `Cc1cc2[nH]c(=O)c3c4ncccc4cn3c2cc1C` has a growth of 23.2%.
`COc1cc(OC)c2sc(-c3ccc(-n4cncc4-c4ccc(OC)c(OC)c4)cc3)nc2c1` was tested, and the growth was 31%.
With `O=Cc1ccc2nc(C(Cl)(Cl)Cl)ccc2c1` the growth was 95.2%.
`COc1ccc(S(=O)(=O)Nc2c(/C=C\c3cc(OC)c(OC)c(OC)c3)ccc(OC)c2O)cc1` was tested, and the growth was 10.9%.
For `Cc1cc(C)c(O)c(CNCCCNCc2cc(C)cc(C)c2O)c1`, the growth was 7.95% (active).
Work on `CCOC(=O)C1=C(C)NC(=O)NC1c1cc(=O)oc2ccc(C)cc12` (stereo not given) yielded a growth of 106%.
`Cc1cc(NCc2cc(Nc3ccnc4cc(Cl)ccc34)ccc2F)nc(N2CCOCC2)n1` was tested, and the growth was 39.9%.
`CCC(C)(O)CCC(C)(O)CC` (stereo not given) showed a growth of 106%.
In the case of `OCCN1CCN(c2cc(-c3cccc(OC(F)(F)F)c3)nc3ccc(N4CCCC4)cc23)CC1`, the growth is reported as 16.6%.
`COc1cc(C=O)ccc1OC1OC(COC(C)=O)C(OC(C)=O)C(OC(C)=O)C1OC(C)=O` (stereo not given) gave a growth of 100%.
`Cc1cc(-c2ccc(Cl)cc2)n(Cc2nnc(SCC(=O)Nc3ccc(S(N)(=O)=O)cc3)n2C2CCCCC2)n1` gave a growth of 117%.
`O=C1/C(=C/c2ccccc2)Oc2ccc(O)c(I)c21` gave a growth of 104%.
For `N#C/C(=C\N1C(=O)/C(=C/c2cccc([N+](=O)[O-])c2)SC1=S)c1nc2ccccc2s1`, the growth was 81.7%.
